Data taken from PubChem BioAssay (NCI).
This is part of a sample that, as a whole, favours compounds with a hit. Of some 79,000 tested, about 15% had one in any assay. Cut-off read from the data, not from the text of the source: active = growth inhibition above about 70%; inactive = the rest.

Columns and labels:
[1] = NCI Yeast Anticancer Drug Screen. Data for the rad50 strain (AID 155);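 note: 0% = growth of vehicle-only cultures of the same strain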; settings: S. cerevisiae rad50 strain growth inhibition; at 50.0 µM; stronger effect = higher value
Procedure, shortened: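 Growth of the mutant yeast was measured after compound exposure and referenced to vehicle-treated cultures.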

[2] = NCI Yeast Anticancer Drug Screen. Data for the mec2-1 strain (AID 157); settings: S. cerevisiae mec2-1 strain, at 50.0 µM, stronger effect = higher value
Procedure, shortened: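 Growth inhibition is read against vehicle-treated controls after compound exposure of the mec2-1 yeast strain, which is defective in DNA damage repair or cell cycle control.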

[3] = NCI Yeast Anticancer Drug Screen. Data for the sgs1 mgt1 strain (AID 161);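 note: 0% = growth of cultures given vehicle only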; settings: S. cerevisiae sgs1 mgt1 strain, at 50.0 µM, stronger effect = higher value
Procedure, shortened: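 Growth of a repair-deficient yeast mutant was monitored after compound treatment and expressed as inhibition relative to vehicle-treated cultures.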

[4] = NCI Yeast Anticancer Drug Screen. Data for the cln2 rad14 strain (AID 165);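 note: 0% = growth equal to vehicle treated cultures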; settings: S. cerevisiae cln2 rad14 strain, at 50.0 µM, stronger effect = higher value
Procedure, shortened: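 Growth inhibition, relative to vehicle-treated controls, is the read-out. The test organism is a yeast strain with defined genetic alterations, cln2 rad14.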

[5] = NCI Yeast Anticancer Drug Screen. Data for the bub3 strain (AID 167); settings: S. cerevisiae bub3 mutant strain, at 50.0 µM, stronger effect = higher value
Procedure, shortened: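 Whole-cell yeast assay. The mutant strain was incubated with compounds, and growth inhibition was determined by comparison with vehicle-treated cells.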

[6] = NCI Yeast Anticancer Drug Screen. Data for the mlh1 rad18 strain (AID 175); settings: S. cerevisiae mlh1 rad18 strain growth inhibition; at 50.0 µM; stronger effect = higher value
Procedure, shortened: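 Cells of a genetically altered yeast strain, deficient in DNA damage repair, were treated with compound. Their growth was then compared with that of vehicle-treated cultures to give inhibition.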

Measured: growth inhibition

O=C1C=C2CCCCCCCCC(C1)C2 (centres undefined)
inactive: [1] -1.85% | [2] -9.85% | [3] -5.45% | [4] -18.8% | [5] 12.4% | [6] 0.1%

CN=C(N)NC
inactive: [1] -0.1% | [2] 2.45% | [3] 15.1% | [4] 24.1% | [5] 8.55% | [6] 20.1%

O=c1c(-c2ccccc2)coc2ccccc12
inactive: [1] -9% | [2] 1.45% | [3] 8.15% | [4] -52% | [5] -14.3% | [6] 0.15%

COC(=O)c1cc(Cl)ccc1OCC(=O)NCc1ccc(Cl)cc1
inactive: [1] 9.1% | [2] -3.3% | [3] 11.8% | [4] -5.85% | [5] -26.1% | [6] 12.1%

CC(=O)C(Cc1cccc([N+](=O)[O-])c1)Cc1cccc([N+](=O)[O-])c1
inactive: [1] -3.7% | [2] -7.8% | [3] -6.6% | [4] -38% | [5] 15.8% | [6] -9.45%

COc1cc(C2c3cc4c(cc3OC(N3CCCCC3)C2C)OCO4)cc(OC)c1OC (centres undefined)
inactive: [1] -13.4% | [2] -20.1% | [3] -18.1% | [4] 0.15% | [5] -23.6% | [6] -12.6%

Cc1ccc(S(=O)(=O)OCC2=C(COS(=O)(=O)c3ccc(C)cc3)C3c4ccccc4C2c2ccccc23)cc1
inactive: [1] 31.3% | [2] 5.35% | [3] 1.55% | [4] -27.8% | [5] -1.35% | [6] 4.8%

Cc1cc2nnn(C3CCCCO3)c2cc1C (centres undefined)
inactive: [1] 3.25% | [2] -12.9% | [3] -17.9% | [4] -15.8% | [5] 12.8% | [6] -31.7%

CC1OC(c2ccccc2)OC1C (centres undefined)
inactive: [1] 18.6% | [2] -4.65% | [3] -6.9% | [4] -29.9% | [5] -18.9% | [6] 11.8%

[O-][n+]1onc2c1CCC(=N\O)/C2=N/Nc1ccccc1
inactive: [1] -1.55% | [2] -1.05% | [3] -15.1% | [4] 34.9% | [5] 18.6% | [6] 11.3%

OCC[N+]12CCCN1CCC2
inactive: [1] -15.4% | [2] -27% | [3] -21.4% | [4] -12.9% | [5] -15.3% | [6] -30.4%

O=C1Cc2c([nH]c3ccccc23)-c2cc(Br)ccc2N1
inactive: [1] 13.4% | [2] 6.85% | [3] -2% | [4] 2.9% | [5] 31.6% | [6] 2.9%

O=C(O)CSc1n[nH]c(-c2ccccc2)n1
inactive: [1] -14.2% | [2] -4.3% | [3] -7.5% | [4] 2.55% | [5] 2.3% | [6] -9.35%

Cc1ccc(NC(=O)c2ccc(Cl)cc2)cc1
inactive: [1] -8.3% | [2] 1.2% | [3] 8.85% | [4] 3.3% | [5] 0% | [6] -3.55%

Cc1[nH]c(=O)nc(N/N=C/c2ccc(O)cc2)c1C(=O)Nc1ccc(Cl)cc1
inactive: [1] -17.6% | [2] -16% | [3] -20.6% | [4] -3.15% | [5] -12.6% | [6] -25.9%

c1ccc2cc(C3OCC4(CCC4)CO3)ccc2c1
inactive: [1] 11.6% | [2] -1.35% | [3] 3.1% | [4] -26.8% | [5] 24.8% | [6] -6.9%

COc1ccc2ccccc2c1
inactive: [1] -21% | [2] -30% | [3] -12.2% | [4] -23.9% | [5] 1.35% | [6] -31.6%

CCC1(C)C(=O)SC(=S)N1C (centres undefined)
inactive: [1] 4.4% | [2] -0.2% | [3] -4.9% | [4] -8.4% | [5] -0.7% | [6] 5.6%

Cc1cc2c(cc1N)C(C)(C)CCC2(C)C
inactive: [1] -4.65% | [2] -18.2% | [3] 10.2% | [4] -24.9% | [5] -11.8% | [6] -18.1%

CCOC(=O)NC(=S)Nc1nonc1-c1ccccc1
inactive: [1] 1.35% | [2] 2% | [3] 36% | [4] -9.65% | [5] 15.6% | [6] 26.2%

[N-]=[N+]=NC(=O)c1ccc(S(=O)(=O)c2ccc(F)cc2)cc1
inactive: [1] 13.4% | [2] 21.8% | [3] 7.6% | [4] 7.85% | [5] 3% | [6] 38.5%

CN(C)Cc1onc(-c2c(Cl)cccc2Cl)c1C(=O)O
inactive: [1] 1.3% | [2] 8.2% | [3] -9.95% | [4] 6.05% | [5] 21.2% | [6] 8.4%

[O-][n+]1cscc1-c1nc2ccccc2[nH]1
inactive: [1] 7.45% | [2] -13.2% | [3] -2.95% | [4] 10.2% | [5] -7.8% | [6] -7.5%

COc1cc2c(c3[nH]cc(C(=O)O)c(=O)c13)NC(=O)CS2
inactive: [1] -47.1% | [2] -87.8% | [3] -16.9% | [4] -32.4% | [5] -2.85% | [6] -29.4%

CC1(C)OC(COCCOCCCCCO)C(COCCOCCCCCO)O1 (centres undefined)
inactive: [1] 7.1% | [2] 3.75% | [3] 6.2% | [4] 17.9% | [5] -3.05% | [6] 6.7%

COc1ccc(/C(=N\O)c2nccc3cc(OC)c(OC)cc23)cc1OC
inactive: [1] 35.8% | [2] 14.2% | [3] 27.9% | [4] 9% | [5] -2.95% | [6] 18.4%

O=C1C=CC2C=CC1C=C2
inactive: [1] -1.55% | [2] 14.8% | [3] 23.2% | [4] 1.15% | [5] -7.7% | [6] 11.7%

CC(=O)O.Cl.NC1C([O-])OC(CO)C(O)C1O.O=C1OC(C(O)CO)C([O-])=C1[OH2+].[Cu+2] (centres undefined)
inactive: [1] 21.3% | [2] 8.3% | [3] -9.6% | [4] 5.95% | [5] 5.05% | [6] 17.2%

N#CCCN(c1ccc(C=Nc2cccc([N+](=O)[O-])c2)cc1)S(=O)(=O)c1ccccc1
inactive: [1] 0.75% | [2] 5.65% | [3] 14.7% | [4] 8.1% | [5] -1% | [6] 14.4%

O=[N+]([O-])c1nccn1CCCN=c1c2ccccc2n(O)c2ccccc12
inactive: [1] 8.9% | [2] -16.4% | [3] -5.85% | [4] -5.8% | [5] -12.7% | [6] -33.4%

O=C(O)c1ccc(F)cc1F
inactive: [1] 6.25% | [2] -15.9% | [3] 11.3% | [4] -32.7% | [5] -3.75% | [6] 2.85%

CCCC1OCC=CCO1
inactive: [1] 3.75% | [2] -23.6% | [3] -21.1% | [4] -1.45% | [5] -33.5% | [6] 20.4%

O=C(O)c1onc2ccccc12
inactive: [1] -17.9% | [2] -15.1% | [3] -35.2% | [4] -7.7% | [5] -5.15% | [6] -29.8%

Nc1[nH]c(=S)nc2snnc12
inactive: [1] 3% | [2] -6.6% | [3] 9.4% | [4] 11.2% | [5] 3.1% | [6] 14.8%

Cc1ccc(NC(=O)Nc2cccc(C(F)(F)F)c2)cc1NC(=O)Nc1cccc(C(F)(F)F)c1
inactive: [1] 2.75% | [2] 15% | [3] 31.9% | [4] 23.7% | [5] -6.6% | [6] 29.6%

Nc1nc(Cl)c2ncn(C3OC(CO)C(O)C3O)c2n1 (centres undefined)
inactive: [1] -8.1% | [2] -3.65% | [3] -1.9% | [4] -34.5% | [5] -5.2% | [6] 1.4%

COc1ccc(C)c(C2=CCCCC2)c1
inactive: [1] 4.65% | [2] 3.45% | [3] -9.15% | [4] -6.55% | [5] -2.35% | [6] -15.8%

C/C=C/C(=O)N1C(=O)OC[C@@H]1c1ccccc1
inactive: [1] 37.4% | [2] 54.5% | [3] 49.7% | [4] 46.6% | [5] 53.6% | [6] 31.9%

CC1C(c2ccccc2)OC(c2ccccc2)N1C (centres undefined)
inactive: [1] 3.25% | [2] -6.55% | [3] 21.4% | [4] 55.4% | [5] 9.7% | [6] -15.2%
